Experimental data: PubChem BioAssay (NCATS)
The source made the active and inactive calls. Calls come from the whole dose curve; as a rule, active = well fitted curve in the direction sought with a large enough effect; inactive = no such curve, though single readings can be large or run the other way.

target: Alpha-galactosidase A (Homo sapiens) (UniProt P06280); assay: Counterscreen for Glucocerebrosidase Inhibitors: qHTS Assay for Human alpha-Galactosidase at pH 4.5 (AID 992); conditions: purified enzyme, fluorogenic substrate; series mostly up to 76.9 µM; activity change, negative = inhibition: at the top concentration; note: 0% is about no effect
From the text: NIH Chemical Genomics Center [NCGC]
NIH Molecular Libraries Screening Centers Network [MLSCN]
PI Name: Zheng, Wei [NIH]
Alpha-galactosidase is a homodimeric glycoprotein that hydrolyzes the terminal alpha-galactosyl moieties from glycolipids and glycoproteins. Deficiency of this enzyme results in Fabry Disease with progressive accumulation of globotriaosylceramide and other glycosphingolipids in vascular endothelial cells that causes renal failure, myocardial infarction and stroke, and premature death in patients. It has reported that the improper folding and trafficking of alpha-galactosidase resulted from the genetic mutations may account for a significant numbers of Fabry patients. […] We optimized this alpha-galactosidase assay in 1536-well plate format for identifying the novel small molecule inhibitors with the structures other than the sugar analogs in order to develop the new pharmacological chaperones.
NCGC Assay Protocol Summary:
This is a fluorogenic enzyme assay with 4-Methylumbelliferyl alpha-D-galactopyranoside as the substrate and human […] as the enzyme preparation. Upon the hydrolysis of this fluorogenic substrate, the resulting product, […]. 4-Methyllumbelliferone, can be excited at 365 nm and emits at 440 nm which can be detected by a standard fluorescence plate reader. Data were normalized to the controls for basal activity (without enzyme) and 100% activity (with enzyme). In the AC50 values were determined from concentration-response data modeled with the standard Hill equation.
Assay buffer: 50 mM citric acid, 0.005% Tween-20, pH 4.5. (pH 4.5 is an optimal condition for this enzyme assay)
1536-well assay protocol for the human alpha-galactosidase:
(1) Add 2 ul/well of enzyme (2 nM final)
(2) Add 23 nL compounds in DMSO solution. The final titration was 0.7 nM to 77 uM.
(3) Add 1 ul of substrate (80 uM final)
(4) Incubate at room temperature for 20 min.
(5) Add 2 ul stop solution (1M NaOH and 1M Glycine mixture, pH 10)
(6) Detect the assay plate in a ViewLux plate reader (PerkinElmer) with Ex=365 nm and Em=440nm.
Keywords: Alpha-galactosidase, Fabry Disease, pharmacological chaperone, chaperone therapy, high throughput screening, alpha-galactosidase inhibitor, MLSMR, MLSCN, NIH Roadmap, qHTS and NCGC

Alpha-galactosidase A (Homo sapiens), sequence (P06280 whole entry, looked up): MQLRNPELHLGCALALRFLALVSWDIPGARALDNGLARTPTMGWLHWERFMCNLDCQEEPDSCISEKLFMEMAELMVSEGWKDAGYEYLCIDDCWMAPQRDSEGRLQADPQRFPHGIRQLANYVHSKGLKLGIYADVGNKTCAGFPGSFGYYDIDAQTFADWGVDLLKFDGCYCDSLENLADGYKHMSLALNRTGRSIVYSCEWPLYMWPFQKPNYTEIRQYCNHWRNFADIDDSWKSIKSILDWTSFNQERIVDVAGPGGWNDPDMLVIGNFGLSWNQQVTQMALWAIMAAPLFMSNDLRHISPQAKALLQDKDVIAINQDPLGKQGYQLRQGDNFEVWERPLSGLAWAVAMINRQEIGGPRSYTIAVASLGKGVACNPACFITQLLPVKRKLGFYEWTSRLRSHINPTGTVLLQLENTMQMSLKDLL

Row | Compound | activity change, negative = inhibition | outcome
1 | CCCCCCCCCCCCCCCC(=O)O[C@H](CC(=O)O)C[N+](C)(C)C | -0.515% (inactive) | –
2 | C[C@@H]1CNCCN1S(=O)(=O)c1cccc2cnccc12 | 1.12% (inactive) | –
3 | N[C@@H](CO)C(=O)O | 0.616% (inactive) | –
4 | CC(C)(C)NC[C@H](O)c1ccc(O)c(CO)c1 | – | inactive
5 | Cn1cnc2c(NC3CCCC3)ncnc21 | 0.252% (inactive) | –
6 | O=C(O)[C@H]1CCCNC1 | -1.22% (inactive) | –
7 | CC(C)=CCC/C(C)=C/CC/C(C)=C/CSc1ccccc1C(=O)O | -0.647% (inactive) | –
8 | NC(N)=NN=Cc1c(Cl)cccc1Cl | 0.0425% (inactive) | –
9 | Nc1c(S(=O)(=O)O)cc(Nc2ccc(Nc3nc(Cl)nc(Nc4ccc(S(=O)(=O)O)cc4)n3)c(S(=O)(=O)O)c2)c2c1C(=O)c1ccccc1C2=O | -1.51% (inactive) | –
10 | NCCCCCCNS(=O)(=O)c1cccc2c(Cl)cccc12 | -3.46% (inactive) | –
11 | CN(C)C/C=C(\c1ccc(Br)cc1)c1cccnc1 | -2.12% (inactive) | –
12 | CC(N)=NCCCC[C@H](N)C(=O)O | -0.999% (inactive) | –
13 | C=C[C@H](N)CCC(=O)O | 0.969% (inactive) | –
14 | NCCNS(=O)(=O)c1cccc2cnccc12 | -2.12% (inactive) | –
15 | CC(C)NC[C@H](O)c1ccc(NS(C)(=O)=O)cc1 | -0.812% (inactive) | –
16 | CC[C@H](C)N(C)C(=O)c1cc2ccccc2c(-c2ccccc2Cl)n1 | -0.959% (inactive) | –
17 | COCCOC(=O)C1=C(C)NC(C)=C(C(=O)OC(C)C)[C@@H]1c1cccc([N+](=O)[O-])c1 | -7.42% (inactive) | –
18 | N[C@H](C(=O)O)[C@@H]1C[C@@H]1C(=O)O | -0.869% (inactive) | –
19 | Fc1cccc(/C=N\N=C/c2cccc(F)c2)c1 | 0.479% (inactive) | –
20 | COc1cc2c(cc1C(F)(F)F)N(C(=O)Nc1cc(F)cc(-c3cccnc3)c1)CC2 | -0.574% (inactive) | –

Row | Compound | activity change, negative = inhibition | outcome
21 | C[C@@H](CCc1ccc(O)cc1)NCCc1ccc(O)c(O)c1 | -7.1% (inactive) | –
22 | N[C@H](Cc1ccc(Cl)cc1)C(=O)O | -0.335% (inactive) | –
23 | CC[C@H](C)C(=O)O[C@H]1CCC=C2C=C[C@H](C)[C@H](CC[C@@H]3C[C@H](O)CC(=O)O3)[C@H]21 | -0.86% (inactive) | –
24 | N[C@]1(C(=O)O)CCc2cc(C(=O)O)ccc21 | -0.773% (inactive) | –
25 | COC(=O)C1=C(C)NC(C)=C([N+](=O)[O-])[C@H]1c1ccccc1C(F)(F)F | -3.68% (inactive) | –
26 | CN1CCN(CCC=C2c3ccccc3Sc3ccc(S(=O)(=O)N(C)C)cc32)CC1 | 1.58% (inactive) | –
27 | CC(=O)N[C@@H](C(=O)O)C(C)(C)SN=O | 0.503% (inactive) | –
28 | CC(C)NC[C@@H](O)COc1ccc(CCOCC2CC2)cc1 | -2.05% (inactive) | –
29 | Cc1ccc(/C(=C/CN2CCCC2)c2ccccn2)cc1 | -2.94% (inactive) | –
30 | CC#C[C@]1(O)CC[C@H]2[C@@H]3CCC4=CC(=O)CCC4=C3[C@H](c3ccc(N(C)C)cc3)C[C@@]21C | -6.86% (inactive) | –
31 | NC[C@](O)(CS(=O)(=O)O)c1ccc(Cl)cc1 | 0.759% (inactive) | –
32 | COc1cc2nc(N3CCN(C(=O)[C@H]4CCCO4)CC3)nc(N)c2cc1OC | 16.3% (inactive) | –
33 | CC(C)(C)NC[C@H](O)COc1cccc2[nH]c(=O)[nH]c12 | -0.267% (inactive) | –
34 | C=CCN1CCc2cc(O)c(O)cc2[C@H](c2ccccc2)C1 | -2.75% (inactive) | –
35 | N[C@H](CCC(=O)N[C@H](CSN=O)C(=O)NCC(=O)O)C(=O)O | 2.78% (inactive) | –
36 | CCCCCCCCCCCCC/C=C\[C@@H](O)[C@@H](N)CO | -3.92% (inactive) | –
37 | COc1ccccc1NC(=O)Nc1nc(-c2cccnc2)nc2ccccc12 | 0.22% (inactive) | –
38 | COc1ccccc1N1CCN(C[C@@H](O)COc2cccc3ccccc23)CC1 | -12.4% (inactive) | –
39 | C[C@@H]1CCN=C(N)S1 | -5.72% (inactive) | –
40 | Cc1cccc(C)c1NC(=O)C[N+](C)(C)C | 2.66% (inactive) | –
